Changes are numbered by the printed parent chain.

Results on 8 sequences are retold here after PMC11006913.

What all share (experiment): PBM; 200 nM protein, PBS
Holding throughout (conditions): dsDNA, one strand shown

The target in experiment [1] is T1, SIX6 (Homo sapiens, UniProt O95475 114-200, L167I).
T1 sequence: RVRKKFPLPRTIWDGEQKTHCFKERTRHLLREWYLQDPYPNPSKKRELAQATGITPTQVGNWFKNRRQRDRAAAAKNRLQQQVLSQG

For experiment [2], the target named is T2, SIX6 (Homo sapiens, UniProt O95475 114-200, L143V).
T2 sequence: T1 sequence with L30V, I54L

Experiment [3] concerns the target T3, SIX6 (Homo sapiens, UniProt O95475 114-200, H141N).
T3 sequence: T1 sequence with H28N, I54L

Experiment [4] has as its target T4, SIX6 (Homo sapiens, UniProt O95475 114-200, T165P).
T4 sequence: T1 sequence with T52P, I54L

In experiment [5] the target is T5, SIX6 (Homo sapiens, UniProt O95475 114-200, L167M).
T5 sequence: T1 sequence with I54M

The target in experiment [6] is T6, SIX6 (Homo sapiens, UniProt O95475 114-200, L143M).
T6 sequence: T1 sequence with L30M, I54L

For experiment [7], the target named is T7, SIX6 (Homo sapiens, UniProt O95475 114-200, L143I).
T7 sequence: T1 sequence with L30I, I54L

Experiment [8] addresses T8, SIX6 (Homo sapiens, UniProt O95475 114-200, T165G).
T8 sequence: T1 sequence with T52G, I54L

Experiment [9] has as its target T9, SIX6 (Homo sapiens, UniProt O95475 114-200, T139Q).
T9 sequence: T1 sequence with T26Q, I54L

In experiment [10] the target is T10, SIX6 (Homo sapiens, UniProt O95475 114-200, T165A).
T10 sequence: T1 sequence with T52A, I54L

The target in experiment [11] is T11, SIX6 (Homo sapiens, UniProt O95475 114-200, L167V).
T11 sequence: T1 sequence with I54V

In experiment [12] the target is T12, SIX6 (Homo sapiens, UniProt O95475 114-200).
T12 sequence: T1 sequence with I54L

The target in experiment [13] is T13, SIX6 (Homo sapiens, UniProt O95475 114-200, T165I).
T13 sequence: T1 sequence with T52I, I54L

For the sequence GGCCTCCA, the binding signal with SIX6 [1] was 8.94 upbm affinity estimate (log intensity, higher = more binding, comparable within an allelic series); with SIX6 [2], 8.93 upbm affinity estimate (log intensity, higher = more binding, comparable within an allelic series); with SIX6 [3] it was 8.87 upbm affinity estimate (log intensity, higher = more binding, comparable within an allelic series); with SIX6 [4], 9.13 upbm affinity estimate (log intensity, higher = more binding, comparable within an allelic series); with SIX6 [5], 8.94 upbm affinity estimate (log intensity, higher = more binding, comparable within an allelic series); with SIX6 [6], 8.87 upbm affinity estimate (log intensity, higher = more binding, comparable within an allelic series). Further, the binding signal with SIX6 [7] is 8.9 upbm affinity estimate (log intensity, higher = more binding, comparable within an allelic series); with SIX6 [8] it was 9 upbm affinity estimate (log intensity, higher = more binding, comparable within an allelic series); with SIX6 [9], 8.8 upbm affinity estimate (log intensity, higher = more binding, comparable within an allelic series); with SIX6 [10] it was 8.84 upbm affinity estimate (log intensity, higher = more binding, comparable within an allelic series); with SIX6 [11] it was 9.03 upbm affinity estimate (log intensity, higher = more binding, comparable within an allelic series); with SIX6 [12] it was 8.82 upbm affinity estimate (log intensity, higher = more binding, comparable within an allelic series). For the same sequence, the binding signal with SIX6 [13] is 8.87 upbm affinity estimate (log intensity, higher = more binding, comparable within an allelic series).
On to GATATCAA, for which the binding signal was 11.4 upbm affinity estimate (log intensity, higher = more binding, comparable within an allelic series) with SIX6 [1]; 10.5 upbm affinity estimate (log intensity, higher = more binding, comparable within an allelic series) in the experiment with SIX6 [2]; 11.3 upbm affinity estimate (log intensity, higher = more binding, comparable within an allelic series) in the experiment with SIX6 [3]; 10 upbm affinity estimate (log intensity, higher = more binding, comparable within an allelic series) with SIX6 [4]; 10.8 upbm affinity estimate (log intensity, higher = more binding, comparable within an allelic series) with SIX6 [5]; 11 upbm affinity estimate (log intensity, higher = more binding, comparable within an allelic series) with SIX6 [6]. Also, the binding signal with SIX6 [7] was 10.3 upbm affinity estimate (log intensity, higher = more binding, comparable within an allelic series); in the experiment with SIX6 [8] it was 11.3 upbm affinity estimate (log intensity, higher = more binding, comparable within an allelic series); with SIX6 [9] it was 11.1 upbm affinity estimate (log intensity, higher = more binding, comparable within an allelic series); in the experiment with SIX6 [10], 11.3 upbm affinity estimate (log intensity, higher = more binding, comparable within an allelic series); with SIX6 [11] it was 11.1 upbm affinity estimate (log intensity, higher = more binding, comparable within an allelic series); in the experiment with SIX6 [12] it was 11.1 upbm affinity estimate (log intensity, higher = more binding, comparable within an allelic series). For the same sequence, the binding signal with SIX6 [13] was 11.1 upbm affinity estimate (log intensity, higher = more binding, comparable within an allelic series).
On to CCGGGGCC, for which the binding signal is 9.14 upbm affinity estimate (log intensity, higher = more binding, comparable within an allelic series) with SIX6 [1]; 8.96 upbm affinity estimate (log intensity, higher = more binding, comparable within an allelic series) in the experiment with SIX6 [2]; 9.12 upbm affinity estimate (log intensity, higher = more binding, comparable within an allelic series) in the experiment with SIX6 [3]; 8.97 upbm affinity estimate (log intensity, higher = more binding, comparable within an allelic series) with SIX6 [4]; 9.04 upbm affinity estimate (log intensity, higher = more binding, comparable within an allelic series) with SIX6 [5]; 9.04 upbm affinity estimate (log intensity, higher = more binding, comparable within an allelic series) in the experiment with SIX6 [6]. Further, the binding signal with SIX6 [7] was 9.01 upbm affinity estimate (log intensity, higher = more binding, comparable within an allelic series); with SIX6 [8] it was 9.1 upbm affinity estimate (log intensity, higher = more binding, comparable within an allelic series); with SIX6 [9] it was 9.26 upbm affinity estimate (log intensity, higher = more binding, comparable within an allelic series); with SIX6 [10], 9.1 upbm affinity estimate (log intensity, higher = more binding, comparable within an allelic series); in the experiment with SIX6 [11], 9.05 upbm affinity estimate (log intensity, higher = more binding, comparable within an allelic series); in the experiment with SIX6 [12], 9.09 upbm affinity estimate (log intensity, higher = more binding, comparable within an allelic series). In addition, in the experiment with SIX6 [13], the binding signal was 9.09 upbm affinity estimate (log intensity, higher = more binding, comparable within an allelic series).
Turning to CAGGGCGC, the binding signal with SIX6 [1] was 9.09 upbm affinity estimate (log intensity, higher = more binding, comparable within an allelic series); with SIX6 [2], 8.83 upbm affinity estimate (log intensity, higher = more binding, comparable within an allelic series); with SIX6 [3], 9.07 upbm affinity estimate (log intensity, higher = more binding, comparable within an allelic series); in the experiment with SIX6 [4], 9 upbm affinity estimate (log intensity, higher = more binding, comparable within an allelic series); with SIX6 [5] it was 8.98 upbm affinity estimate (log intensity, higher = more binding, comparable within an allelic series); in the experiment with SIX6 [6], 9.04 upbm affinity estimate (log intensity, higher = more binding, comparable within an allelic series). Further, the binding signal in the experiment with SIX6 [7] is 8.98 upbm affinity estimate (log intensity, higher = more binding, comparable within an allelic series); with SIX6 [8], 9.07 upbm affinity estimate (log intensity, higher = more binding, comparable within an allelic series); with SIX6 [9] it was 8.97 upbm affinity estimate (log intensity, higher = more binding, comparable within an allelic series); with SIX6 [10] it was 8.99 upbm affinity estimate (log intensity, higher = more binding, comparable within an allelic series); with SIX6 [11], 9.01 upbm affinity estimate (log intensity, higher = more binding, comparable within an allelic series); with SIX6 [12], 9.01 upbm affinity estimate (log intensity, higher = more binding, comparable within an allelic series). Also, the binding signal with SIX6 [13] was 8.97 upbm affinity estimate (log intensity, higher = more binding, comparable within an allelic series).
Turning to ACATATCA, the binding signal was 11.3 upbm affinity estimate (log intensity, higher = more binding, comparable within an allelic series) with SIX6 [1]; 10.4 upbm affinity estimate (log intensity, higher = more binding, comparable within an allelic series) with SIX6 [2]; 11.3 upbm affinity estimate (log intensity, higher = more binding, comparable within an allelic series) in the experiment with SIX6 [3]; 9.99 upbm affinity estimate (log intensity, higher = more binding, comparable within an allelic series) with SIX6 [4]; 10.7 upbm affinity estimate (log intensity, higher = more binding, comparable within an allelic series) with SIX6 [5]; 11.1 upbm affinity estimate (log intensity, higher = more binding, comparable within an allelic series) in the experiment with SIX6 [6]. Besides, the binding signal in the experiment with SIX6 [7] was 10.4 upbm affinity estimate (log intensity, higher = more binding, comparable within an allelic series); with SIX6 [8], 11.3 upbm affinity estimate (log intensity, higher = more binding, comparable within an allelic series); with SIX6 [9], 11.3 upbm affinity estimate (log intensity, higher = more binding, comparable within an allelic series); with SIX6 [10] it was 11.2 upbm affinity estimate (log intensity, higher = more binding, comparable within an allelic series); in the experiment with SIX6 [11] it was 11.1 upbm affinity estimate (log intensity, higher = more binding, comparable within an allelic series); with SIX6 [12], 11.1 upbm affinity estimate (log intensity, higher = more binding, comparable within an allelic series). In addition, the binding signal in the experiment with SIX6 [13] is 11.1 upbm affinity estimate (log intensity, higher = more binding, comparable within an allelic series).
For the sequence ATGATATC, the binding signal in the experiment with SIX6 [1] is 11.4 upbm affinity estimate (log intensity, higher = more binding, comparable within an allelic series); in the experiment with SIX6 [2], 10.5 upbm affinity estimate (log intensity, higher = more binding, comparable within an allelic series); in the experiment with SIX6 [3], 11.5 upbm affinity estimate (log intensity, higher = more binding, comparable within an allelic series); with SIX6 [4], 9.88 upbm affinity estimate (log intensity, higher = more binding, comparable within an allelic series); in the experiment with SIX6 [5] it was 10.9 upbm affinity estimate (log intensity, higher = more binding, comparable within an allelic series); in the experiment with SIX6 [6], 11.2 upbm affinity estimate (log intensity, higher = more binding, comparable within an allelic series). Besides, the binding signal is 10.6 upbm affinity estimate (log intensity, higher = more binding, comparable within an allelic series) with SIX6 [7]; 11.6 upbm affinity estimate (log intensity, higher = more binding, comparable within an allelic series) in the experiment with SIX6 [8]; 11.5 upbm affinity estimate (log intensity, higher = more binding, comparable within an allelic series) with SIX6 [9]; 11.4 upbm affinity estimate (log intensity, higher = more binding, comparable within an allelic series) with SIX6 [10]; 11.4 upbm affinity estimate (log intensity, higher = more binding, comparable within an allelic series) in the experiment with SIX6 [11]; 11.3 upbm affinity estimate (log intensity, higher = more binding, comparable within an allelic series) with SIX6 [12]. For the same sequence, the binding signal with SIX6 [13] was 11.2 upbm affinity estimate (log intensity, higher = more binding, comparable within an allelic series).
On to AAGATATC, for which the binding signal with SIX6 [1] is 11.2 upbm affinity estimate (log intensity, higher = more binding, comparable within an allelic series); with SIX6 [2] it was 10.4 upbm affinity estimate (log intensity, higher = more binding, comparable within an allelic series); in the experiment with SIX6 [3], 11.2 upbm affinity estimate (log intensity, higher = more binding, comparable within an allelic series); with SIX6 [4], 10.1 upbm affinity estimate (log intensity, higher = more binding, comparable within an allelic series); in the experiment with SIX6 [5], 10.7 upbm affinity estimate (log intensity, higher = more binding, comparable within an allelic series); in the experiment with SIX6 [6], 11 upbm affinity estimate (log intensity, higher = more binding, comparable within an allelic series). In addition, the binding signal with SIX6 [7] is 10.3 upbm affinity estimate (log intensity, higher = more binding, comparable within an allelic series); in the experiment with SIX6 [8] it was 11.1 upbm affinity estimate (log intensity, higher = more binding, comparable within an allelic series); in the experiment with SIX6 [9], 11.1 upbm affinity estimate (log intensity, higher = more binding, comparable within an allelic series); with SIX6 [10] it was 11 upbm affinity estimate (log intensity, higher = more binding, comparable within an allelic series); in the experiment with SIX6 [11], 11 upbm affinity estimate (log intensity, higher = more binding, comparable within an allelic series); in the experiment with SIX6 [12], 10.9 upbm affinity estimate (log intensity, higher = more binding, comparable within an allelic series). In addition, the binding signal with SIX6 [13] is 10.9 upbm affinity estimate (log intensity, higher = more binding, comparable within an allelic series).
CGCGCCGC: the binding signal with SIX6 [1] is 9.05 upbm affinity estimate (log intensity, higher = more binding, comparable within an allelic series); in the experiment with SIX6 [2] it was 9.06 upbm affinity estimate (log intensity, higher = more binding, comparable within an allelic series); in the experiment with SIX6 [3] it was 9.06 upbm affinity estimate (log intensity, higher = more binding, comparable within an allelic series); with SIX6 [4], 9.04 upbm affinity estimate (log intensity, higher = more binding, comparable within an allelic series); with SIX6 [5], 9.05 upbm affinity estimate (log intensity, higher = more binding, comparable within an allelic series); in the experiment with SIX6 [6] it was 9.02 upbm affinity estimate (log intensity, higher = more binding, comparable within an allelic series). Moreover, the binding signal was 9.02 upbm affinity estimate (log intensity, higher = more binding, comparable within an allelic series) with SIX6 [7]; 9.01 upbm affinity estimate (log intensity, higher = more binding, comparable within an allelic series) with SIX6 [8]; 9.07 upbm affinity estimate (log intensity, higher = more binding, comparable within an allelic series) with SIX6 [9]; 9.12 upbm affinity estimate (log intensity, higher = more binding, comparable within an allelic series) in the experiment with SIX6 [10]; 9.02 upbm affinity estimate (log intensity, higher = more binding, comparable within an allelic series) with SIX6 [11]; 9.09 upbm affinity estimate (log intensity, higher = more binding, comparable within an allelic series) in the experiment with SIX6 [12]. Also, in the experiment with SIX6 [13], the binding signal is 9.04 upbm affinity estimate (log intensity, higher = more binding, comparable within an allelic series).
